Assays:
[1] = target: T1, CDK3/cyclin E (Homo sapiens) (UniProt P24864+O96020+Q00526); settings: at 1 µM
[2] = target: T1, CDK3/cyclin E (Homo sapiens); settings: at 10 µM
[3] = target: T2, Cyclin-dependent kinase 5/CDK5 activator 1 (Homo sapiens) (UniProt Q00535+Q15078); settings: at 1 µM
[4] = target: T2, Cyclin-dependent kinase 5/CDK5 activator 1 (Homo sapiens); settings: at 10 µM
[5] = target: T3, CDK6/cyclin D3 (Homo sapiens) (UniProt P30281+Q00534); settings: at 1 µM
[6] = target: T3, CDK6/cyclin D3 (Homo sapiens); settings: at 10 µM
[7] = target: T4, Cyclin-dependent kinase 7/ cyclin H (Homo sapiens) (UniProt P51946+P50613); settings: at 1 µM
[8] = target: T4, Cyclin-dependent kinase 7/ cyclin H (Homo sapiens); settings: at 10 µM
[9] = target: T5, CDK9/cyclin T1 (Homo sapiens) (UniProt O60563+P50750); settings: at 1 µM
[10] = target: T5, CDK9/cyclin T1 (Homo sapiens); settings: at 10 µM
[11] = target: T6, Serine/threonine-protein kinase Chk1 (Homo sapiens) (UniProt O14757); settings: at 1 µM
T6 sequence (whole entry): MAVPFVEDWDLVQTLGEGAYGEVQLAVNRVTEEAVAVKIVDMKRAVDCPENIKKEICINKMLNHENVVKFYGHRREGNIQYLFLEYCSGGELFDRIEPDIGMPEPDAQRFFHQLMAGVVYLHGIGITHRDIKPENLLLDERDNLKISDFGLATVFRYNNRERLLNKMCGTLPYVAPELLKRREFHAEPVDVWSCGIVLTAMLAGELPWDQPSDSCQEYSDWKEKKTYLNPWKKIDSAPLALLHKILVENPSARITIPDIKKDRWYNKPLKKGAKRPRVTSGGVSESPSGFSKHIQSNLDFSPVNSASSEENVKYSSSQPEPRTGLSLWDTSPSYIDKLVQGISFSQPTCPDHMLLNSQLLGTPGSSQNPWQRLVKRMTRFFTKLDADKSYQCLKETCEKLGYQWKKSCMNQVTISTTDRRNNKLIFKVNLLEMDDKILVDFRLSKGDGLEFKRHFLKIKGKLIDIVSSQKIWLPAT

[12] = target: T6, Serine/threonine-protein kinase Chk1 (Homo sapiens); settings: at 10 µM
[13] = target: Serine/threonine-protein kinase Chk2 (Homo sapiens) (UniProt O96017); settings: at 1 µM
Sequence of Serine/threonine-protein kinase Chk2 (Homo sapiens) (O96017 whole entry, canonical isoform): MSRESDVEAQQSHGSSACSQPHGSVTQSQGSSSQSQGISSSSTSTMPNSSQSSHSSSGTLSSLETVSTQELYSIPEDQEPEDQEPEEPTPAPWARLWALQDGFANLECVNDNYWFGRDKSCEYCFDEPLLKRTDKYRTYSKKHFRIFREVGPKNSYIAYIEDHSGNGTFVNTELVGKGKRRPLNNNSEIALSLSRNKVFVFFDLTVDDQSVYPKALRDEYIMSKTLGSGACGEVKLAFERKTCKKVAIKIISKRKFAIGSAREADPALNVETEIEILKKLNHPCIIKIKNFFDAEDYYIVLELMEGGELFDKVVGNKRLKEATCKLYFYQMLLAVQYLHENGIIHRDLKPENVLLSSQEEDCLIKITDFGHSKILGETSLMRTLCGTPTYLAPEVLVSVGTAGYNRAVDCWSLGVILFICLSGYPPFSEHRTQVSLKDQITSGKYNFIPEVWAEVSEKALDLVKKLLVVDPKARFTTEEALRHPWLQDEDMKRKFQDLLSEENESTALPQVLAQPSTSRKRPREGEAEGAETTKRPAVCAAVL

[14] = target: Casein kinase I isoform gamma-1 (Homo sapiens) (UniProt Q9HCP0); settings: at 1 µM
Sequence of Casein kinase I isoform gamma-1 (Homo sapiens) (Q9HCP0 whole entry, looked up, canonical isoform): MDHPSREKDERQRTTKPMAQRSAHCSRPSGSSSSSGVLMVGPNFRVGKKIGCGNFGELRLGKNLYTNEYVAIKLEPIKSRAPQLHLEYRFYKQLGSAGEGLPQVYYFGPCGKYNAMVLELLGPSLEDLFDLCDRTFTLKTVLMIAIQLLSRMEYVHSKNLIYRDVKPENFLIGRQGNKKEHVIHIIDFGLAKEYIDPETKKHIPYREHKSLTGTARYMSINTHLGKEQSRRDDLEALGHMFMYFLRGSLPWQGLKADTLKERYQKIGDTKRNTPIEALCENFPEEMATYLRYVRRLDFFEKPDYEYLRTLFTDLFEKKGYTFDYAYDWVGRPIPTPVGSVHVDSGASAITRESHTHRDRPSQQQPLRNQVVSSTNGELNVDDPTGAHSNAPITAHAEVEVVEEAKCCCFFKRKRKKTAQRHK

[15] = target: Casein kinase I isoform gamma-1 (Homo sapiens) (UniProt Q9HCP0); settings: at 10 µM
[16] = target: Casein kinase I isoform delta (Homo sapiens) (UniProt P48730); settings: at 1 µM
Sequence of Casein kinase I isoform delta (Homo sapiens) (P48730 whole entry, looked up, canonical isoform): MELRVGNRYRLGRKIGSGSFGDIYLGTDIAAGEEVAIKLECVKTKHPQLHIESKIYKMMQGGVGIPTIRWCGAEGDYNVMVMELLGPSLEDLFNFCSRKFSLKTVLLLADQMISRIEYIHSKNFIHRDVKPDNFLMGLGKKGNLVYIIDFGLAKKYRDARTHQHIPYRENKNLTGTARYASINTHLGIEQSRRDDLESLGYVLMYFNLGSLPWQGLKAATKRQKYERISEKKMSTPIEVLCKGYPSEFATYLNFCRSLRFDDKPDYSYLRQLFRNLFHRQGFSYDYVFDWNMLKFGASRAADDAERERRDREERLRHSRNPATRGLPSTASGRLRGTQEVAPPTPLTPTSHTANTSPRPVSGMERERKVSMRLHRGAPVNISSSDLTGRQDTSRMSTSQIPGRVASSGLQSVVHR

[17] = target: Casein kinase I isoform delta (Homo sapiens) (UniProt P48730); settings: at 10 µM
[18] = target: T2, Cyclin-dependent kinase 5/CDK5 activator 1 (Homo sapiens); settings: at 1 µM; remark: listed apart in the source
[19] = target: T2, Cyclin-dependent kinase 5/CDK5 activator 1 (Homo sapiens); settings: at 10 µM; remark: listed apart in the source
[20] = target: Serine/threonine-protein kinase Chk2 (Homo sapiens) (UniProt O96017); settings: at 10 µM

T2 sequence (Q00535 whole entry): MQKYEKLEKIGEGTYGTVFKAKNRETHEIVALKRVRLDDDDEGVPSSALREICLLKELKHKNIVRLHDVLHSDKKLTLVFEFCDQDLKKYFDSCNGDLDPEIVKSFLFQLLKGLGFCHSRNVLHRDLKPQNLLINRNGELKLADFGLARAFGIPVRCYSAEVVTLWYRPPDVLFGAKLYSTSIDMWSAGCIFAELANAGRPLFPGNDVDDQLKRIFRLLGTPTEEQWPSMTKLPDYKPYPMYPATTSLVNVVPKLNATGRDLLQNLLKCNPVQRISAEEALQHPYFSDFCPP
T2 sequence (Q15078 99-307 partner limits assumed): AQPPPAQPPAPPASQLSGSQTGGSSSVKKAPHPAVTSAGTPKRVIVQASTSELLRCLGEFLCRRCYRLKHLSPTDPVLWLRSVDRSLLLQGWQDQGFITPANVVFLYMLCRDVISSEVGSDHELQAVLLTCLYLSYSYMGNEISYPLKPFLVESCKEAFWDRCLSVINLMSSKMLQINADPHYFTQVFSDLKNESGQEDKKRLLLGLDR
T1 sequence (O96020 whole entry, looked up): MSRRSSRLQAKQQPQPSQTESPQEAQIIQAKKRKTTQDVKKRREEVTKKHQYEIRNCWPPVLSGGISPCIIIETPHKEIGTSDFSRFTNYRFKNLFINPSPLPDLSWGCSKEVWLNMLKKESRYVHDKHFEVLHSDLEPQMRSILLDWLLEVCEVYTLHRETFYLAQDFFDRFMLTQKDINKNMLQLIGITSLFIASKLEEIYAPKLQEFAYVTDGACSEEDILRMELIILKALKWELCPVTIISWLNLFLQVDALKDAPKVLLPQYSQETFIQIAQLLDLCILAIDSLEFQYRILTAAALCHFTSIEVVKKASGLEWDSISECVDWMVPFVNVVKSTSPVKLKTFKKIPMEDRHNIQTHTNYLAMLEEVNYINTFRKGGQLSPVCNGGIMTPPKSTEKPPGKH
T1 sequence (P24864 whole entry, looked up): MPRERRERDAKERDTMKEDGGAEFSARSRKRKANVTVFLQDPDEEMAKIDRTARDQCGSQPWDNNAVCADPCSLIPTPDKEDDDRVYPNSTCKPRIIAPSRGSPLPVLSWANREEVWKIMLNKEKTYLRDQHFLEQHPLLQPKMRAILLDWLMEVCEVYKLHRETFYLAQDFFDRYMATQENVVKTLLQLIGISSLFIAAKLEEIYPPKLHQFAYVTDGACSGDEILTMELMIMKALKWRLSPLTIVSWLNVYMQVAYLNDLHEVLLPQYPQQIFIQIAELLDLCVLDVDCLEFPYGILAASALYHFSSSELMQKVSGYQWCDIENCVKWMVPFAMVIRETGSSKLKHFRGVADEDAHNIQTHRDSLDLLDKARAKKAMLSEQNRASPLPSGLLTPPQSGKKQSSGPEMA
T1 sequence (Q00526 whole entry, looked up): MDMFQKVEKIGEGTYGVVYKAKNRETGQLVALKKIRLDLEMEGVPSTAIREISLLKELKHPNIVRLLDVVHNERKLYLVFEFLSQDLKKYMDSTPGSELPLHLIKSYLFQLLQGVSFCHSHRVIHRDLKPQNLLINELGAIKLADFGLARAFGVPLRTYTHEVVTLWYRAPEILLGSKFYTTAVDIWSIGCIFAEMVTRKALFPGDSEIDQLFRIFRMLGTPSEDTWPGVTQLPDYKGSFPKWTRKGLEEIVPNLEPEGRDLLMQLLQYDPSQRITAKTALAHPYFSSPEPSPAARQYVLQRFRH

| SMILES | residual activity [1] | residual activity [2] | residual activity [3] | residual activity [4] | residual activity [5] | residual activity [6] | residual activity [7] | residual activity [8] | residual activity [9] | residual activity [10] | residual activity [11] | residual activity [12] | residual activity [13] | residual activity [14] | residual activity [15] | residual activity [16] | residual activity [17] | residual activity [18] | residual activity [19] | residual activity [20] |
| --- | --- | --- | --- | --- | --- | --- | --- | --- | --- | --- | --- | --- | --- | --- | --- | --- | --- | --- | --- | --- |
| Nc1ncnc2c1cnn2-c1ccccc1 | 95% | 86% | 92% | 79% | 95% | 85% | 86% | 88% | 102% | 73% | 91% | 83% | 92% | 98% | 99% | 85% | 36% |  |  |  |
| NC(=O)Nc1sc(-c2ccc(F)cc2)cc1C(N)=O | 73% | 43% | 81% | 33% | 78% | 33% | 87% | 61% | 89% | 42% | 37% | 7% | 34% | 104% | 71% | 71% | 31% | 70% | 33% | 4% |
| CN(C)S(=O)(=O)c1ccc2c(c1)/C(=C/c1cc3c([nH]1)CCCC3)C(=O)N2 | 87% | 83% | 90% | 87% | 96% | 87% | 25% | 16% | 92% | 93% | 77% | 73% | 35% |  |  | 92% | 71% | 90% | 98% |  |
| COc1cc2c(cc1OC)-c1n[nH]c(Nc3cccc(F)c3)c1C2 | 78% | 46% | 81% | 61% | 76% | 71% | 83% | 75% | 99% | 50% | 72% | 75% | 82% |  | 73% | 76% | 39% | 82% | 53% | 70% |
| O=C1NC(=O)C(c2cn(CCCO)c3ncccc23)=C1c1cnccn1 | 93% | 70% | 90% | 61% |  |  | 71% | 54% | 89% | 82% |  |  | 88% | 93% | 90% | 79% | 79% | 73% | 51% | 79% |
| c1ccc(-c2cnc(Nc3ccc(OCCN4CCCC4)cc3)s2)cc1 | 81% | 43% | 71% | 25% | 38% | 6% | 70% | 39% | 26% | 4% |  |  |  |  |  | 81% | 54% | 64% | 17% |  |
| O=C1C(Cl)=C(N2C(=O)CCC2=O)C(=O)c2ccccc21 | 97% | 85% | 119% | 85% | 98% | 86% |  | 89% | 86% | 87% | 94% | 87% | 88% |  |  | 91% | 85% | 95% | 86% | 84% |
| CC(C)(C)c1nc2c3ccc(F)cc3c3c(=O)[nH]ccc3c2[nH]1 |  | 54% |  |  | 71% | 50% | 69% |  |  |  | 37% | 24% | 2% |  |  |  |  |  |  | 1% |
| N#C/C(=C\c1ccc(O)c(O)c1)C(=O)NCc1ccccc1 | 100% | 81% |  |  |  |  |  |  |  |  |  |  | 89% |  |  | 80% | 87% |  |  | 73% |
| O=C(Nc1nc2ccccc2n1CCN1CCOCC1)c1cccc([N+](=O)[O-])c1 |  |  |  |  | 88% | 88% | 75% | 77% | 41% | 58% | 85% |  | 79% | 58% | 67% | 64% | 62% |  |  | 67% |
| NC(=O)c1cccc(-c2cc(Nc3ccc(OC(F)(F)F)cc3)ncn2)c1 |  |  |  |  |  |  |  | 91% |  | 69% | 99% | 96% | 95% | 94% | 63% | 90% | 74% | 93% | 65% | 87% |
| CCCCc1c(-c2ccc(O)cc2)[nH]c2nccnc12 | 29% | 6% |  |  | 89% | 33% | 78% | 51% | 7% | 7% | 91% | 100% | 31% | 75% | 61% | 81% | 52% |  |  | 10% |
| CCOc1nc(NC(=O)Cc2cc(OC)ccc2OC)cc(N)c1C#N | 82% |  |  |  | 100% |  |  |  |  |  |  |  |  |  |  |  |  |  |  |  |
| NC(=O)c1ccc(-c2nc(-c3ccc4c(c3)OCCO4)c(-c3ccccn3)[nH]2)cc1 |  |  | 96% | 80% |  |  | 92% | 81% |  |  |  |  | 92% | 82% | 83% | 17% | 2% |  | 84% | 81% |
| O=C1NC(=O)C(c2c[nH]c3ccccc23)=C1c1c[nH]c2ccccc12 |  | 29% | 76% | 42% |  |  | 76% | 32% | 36% | 5% |  | 53% | 73% |  |  |  | 56% | 74% | 28% | 25% |
| CC(C)[C@H](CO)Nc1nc(Nc2cc(N)cc(Cl)c2)c2ncn(C(C)C)c2n1 |  |  | 20% | 2% |  |  | 43% | 6% |  |  |  |  | 67% |  |  | 74% | 26% |  |  | 30% |

— ChEMBL document CHEMBL2218924, “A broad activity screen in support of a chemogenomic map for kinase signalling research and drug discovery” (Biochem J, 2013)
